Assay results taken from the supplement of paper PMC9262897, “Low-cost anti-mycobacterial drug discovery using engineered E. coli” (Nature Communications, 2022).
Counter-ions that a name gives are not always drawn. ± gives the standard deviation of the averaged measurements.

Columns and labels:
Assay in all cases: growth (OD600 after 10 h); higher = more growth (less inhibition)
[1] = system: E. coli TESEC Alr+ wild-type control; conditions: compound 0.1 mM; raw OD600 reference: median of DMSO wells 0.241, cell-free background 0.041
Procedure: (§1)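 TESEC Mtb Alr E. coli, or the Alr+ wild-type control, in 384-well plates with Prestwick library compounds at 0.1 mM and 1% DMSO, across arabinose induction levels of 1E3 to 1E7 nM. Growth is read as OD600 after 10 h at 37 °C in triplicate biological replicates.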

E. coli TESEC Mtb Asd = conditions: compound 0.1 mM
Procedure: (§2)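 TESEC E. coli strains in which the native enzyme is deleted and replaced by arabinose-inducible Mtb Asd, DapB, CysH or TrpD, each grown in its selective medium. Strains were screened against the Prestwick library at 0.1 mM and 1% DMSO in 384-well format at low and high arabinose induction. Growth is read as OD600 after 10 h in triplicate.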

E. coli TESEC Mtb DapB = conditions: compound 0.1 mM
Procedure: as §2

E. coli TESEC Mtb Alr [2] = conditions: compound 0.1 mM
Procedure: (§3)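 TESEC Mtb Alr E. coli (ΔaraC ΔtolC ΔentC Δalr ΔdadX, arabinose-inducible Mtb Alr) or the Alr+ wild-type control strain, grown in defined M9-fructose medium without D-alanine in 96-well plates with Prestwick library compounds at 0.1 mM and 1% DMSO. Low Alr induction is 0.1 µM arabinose and high induction is 10 mM arabinose.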

E. coli TESEC Mtb Alr [3] = conditions: compound 0.1 mM; remark: listed apart in the source
Procedure: as §1

[4] = system: E. coli TESEC Alr+ wild-type control; conditions: compound 0.1 mM; raw OD600 reference: median of DMSO wells 0.49, cell-free background 0.052
Procedure: as §3

[5] = arabinose induction (level): High, raw OD600 reference: median of DMSO wells 0.331, cell-free background 0.041
[6] = arabinose induction (level): Low, raw OD600 reference: median of DMSO wells 0.417, cell-free background 0.041
[7] = arabinose induction (level): High, raw OD600 reference: median of DMSO wells […], cell-free background 0.041
[8] = arabinose induction (level): Low, raw OD600 reference: median of DMSO wells 0.227, cell-free background 0.041
[9] = arabinose 100 nM, raw OD600 reference: median of DMSO wells 0.413, cell-free background 0.052
[10] = arabinose 10000000 nM, raw OD600 reference: median of DMSO wells […], cell-free background 0.052
[11] = arabinose 1000 nM, raw OD600 reference: median of DMSO wells 0.294, cell-free background 0.041
[12] = arabinose 10000 nM, raw OD600 reference: median of DMSO wells 0.264, cell-free background 0.041
[13] = arabinose 100000 nM, raw OD600 reference: median of DMSO wells 0.201, cell-free background 0.041
[14] = arabinose 1000000 nM, raw OD600 reference: median of DMSO wells 0.193, cell-free background 0.041
[15] = arabinose 10000000 nM, raw OD600 reference: median of DMSO wells 0.146, cell-free background 0.041

| SMILES | growth [1] | growth (E. coli TESEC Mtb Asd; [5]) | growth (E. coli TESEC Mtb Asd; [6]) | growth (E. coli TESEC Mtb DapB; [7]) | growth (E. coli TESEC Mtb DapB; [8]) | growth (E. coli TESEC Mtb Alr [2]; [9]) | growth (E. coli TESEC Mtb Alr [2]; [10]) | growth (E. coli TESEC Mtb Alr [3]; [11]) | growth (E. coli TESEC Mtb Alr [3]; [12]) | growth (E. coli TESEC Mtb Alr [3]; [13]) | growth (E. coli TESEC Mtb Alr [3]; [14]) | growth (E. coli TESEC Mtb Alr [3]; [15]) | growth [4] |
| --- | --- | --- | --- | --- | --- | --- | --- | --- | --- | --- | --- | --- | --- |
| CC(=O)O[C@H]1CC[C@@]2(C)C(=CC[C@@H]3[C@@H]2CC[C@]2(C)C(=O)CC[C@@H]32)C1 [Dehydroisoandosterone 3-acetate] | 0.198 ± 0.065 | 0.315 ± 0.044 | 0.391 ± 0.0042 | 0.181 ± 0.005 | 0.225 ± 0.017 | 0.376 ± 0.012 | 0.0699 ± 0.0044 | – | – | – | – | – | – |
| COc1ccc(CCN2CCC(Nc3nc4ccccc4n3Cc3ccc(F)cc3)CC2)cc1 [Astemizole] | 0.041 ± 0.00045 | 0.0477 ± 0.0029 | 0.053 ± 0.004 | 0.04653 ± 0.00032 | 0.0845 ± 0.059 | 0.176 ± 0.22 | 0.0525 ± 0.0011 | – | – | – | – | – | – |
| NC(=O)OCCCc1ccccc1 [Phenprobamate] | 0.219 ± 0.0026 | 0.31 ± 0.11 | 0.323 ± 0.063 | 0.197 ± 0.023 | 0.215 ± 0.024 | 0.421 ± 0.011 | 0.352 ± 0.02 | – | – | – | – | – | – |
| O=C(O)CCCc1ccc(N(CCCl)CCCl)cc1 [Chlorambucil] | 0.2478 ± 0.002 | 0.258 ± 0.086 | 0.288 ± 0.096 | – | – | 0.429 ± 0.0069 | 0.326 ± 0.016 | 0.296 ± 0.0033 | 0.263 ± 0.0054 | 0.206 ± 0.0083 | 0.191 ± 0.0081 | 0.135 ± 0.0069 | – |
| NCC(O)c1ccc(O)cc1 (racemic) [(+,-)-Octopamine hydrochloride] | 0.258 ± 0.0024 | 0.483 ± 0.015 | 0.45 ± 0.018 | 0.203 ± 0.0088 | 0.271 ± 0.022 | 0.408 ± 0.015 | 0.337 ± 0.014 | – | – | – | – | – | 0.584 ± 0.08 |
| C[C@]12CC[C@H](O)C[C@@H]1CC[C@@H]1[C@@H]2CC[C@]2(C)C(=O)CC[C@@H]12 [Epiandrosterone] | 0.126 ± 0.0063 | 0.0929 ± 0.015 | 0.168 ± 0.018 | – | – | 0.353 ± 0.043 | 0.109 ± 0.0099 | 0.12 ± 0.0055 | 0.107 ± 0.0061 | 0.0943 ± 0.0019 | 0.0694 ± 0.0019 | 0.0859 ± 0.0011 | – |
| CC(C)c1cccc(C(C)C)c1O [Propofol] | 0.245 ± 0.0043 | 0.441 ± 0.024 | 0.439 ± 0.03 | 0.212 ± 0.011 | 0.236 ± 0.028 | 0.389 ± 0.01 | 0.328 ± 0.0056 | – | – | – | – | – | – |
| CN1C[C@H](CNC(=O)OCc2ccccc2)C[C@@H]2c3cccc4c3c(cn4C)C[C@H]21 [Metergoline] | 0.0409 ± 0.00056 | 0.0522 ± 0.002 | 0.0487 ± 0.0029 | 0.048 ± 0.0011 | 0.0468 ± 0.00083 | 0.278 ± 0.2 | 0.05077 ± 0.00012 | – | – | – | – | – | – |
| Fc1ccc(C(OCCN2CCN(CCCc3ccccc3)CC2)c2ccc(F)cc2)cc1 | 0.0433 ± 0.0027 | 0.0464 ± 0.00055 | 0.04613 ± 0.00046 | 0.0461 ± 0.00026 | 0.0459 ± 0.00085 | 0.235 ± 0.15 | 0.0503 ± 0.0006 | – | – | – | – | – | – |
| CCCCCC[C@H]1C(=O)O[C@H](C)[C@H](NC(=O)c2cccc(NC=O)c2O)C(=O)O[C@@H](C)[C@@H]1OC(=O)CC(C)C [Antimycin A] | 0.191 ± 0.0077 | 0.24 ± 0.017 | 0.316 ± 0.12 | – | – | 0.363 ± 0.0093 | 0.319 ± 0.02 | – | – | – | – | – | – |
| CCN[C@@H](C)Cc1cccc(C(F)(F)F)c1 [Dexfenfluramine hydrochloride] | 0.23 ± 0.013 | 0.235 ± 0.033 | 0.335 ± 0.083 | – | – | 0.412 ± 0.0093 | 0.351 ± 0.026 | – | – | – | – | – | – |
| C[C@@H]1O[C@@H](O[C@@H]2C=C3CC[C@@H]4[C@H](CC[C@]5(C)[C@@H](c6ccc(=O)oc6)CC[C@]45O)[C@@]3(C)CC2)[C@H](O)[C@H](O)[C@H]1O [Proscillaridin A] | 0.182 ± 0.0085 | 0.117 ± 0.0017 | 0.234 ± 0.021 | 0.163 ± 0.004 | 0.173 ± 0.019 | 0.405 ± 0.009 | 0.267 ± 0.0065 | – | – | – | – | – | – |
| COc1cccc(C2(O)CCCCC2CN(C)C)c1 (stereo not given) [Tramadol hydrochloride] | 0.238 ± 0.0082 | 0.31 ± 0.028 | 0.403 ± 0.065 | – | – | 0.4058 ± 0.0034 | 0.327 ± 0.016 | 0.308 ± 0.012 | 0.271 ± 0.0049 | 0.193 ± 0.0059 | 0.193 ± 0.012 | 0.1352 ± 0.00092 | – |
| C=CCN1CC[C@]23c4c5ccc(O)c4O[C@H]2C(=O)CC[C@@]3(O)[C@H]1C5 [Naloxone hydrochloride] | 0.244 ± 0.012 | 0.295 ± 0.066 | 0.498 ± 0.028 | – | – | 0.419 ± 0.0087 | 0.317 ± 0.026 | 0.266 ± 0.026 | 0.27 ± 0.016 | 0.192 ± 0.021 | 0.178 ± 0.0076 | 0.137 ± 0.0051 | – |
| CN(C)C(=O)Oc1cc(OC(=O)N(C)C)cc(C(O)CNC(C)(C)C)c1 (stereo not given) [Bambuterol hydrochloride] | 0.22 ± 0.0079 | 0.328 ± 0.026 | 0.39 ± 0.047 | – | – | 0.405 ± 0.011 | 0.342 ± 0.015 | – | – | – | – | – | 0.618 ± 0.051 |
| COc1ccc(OC)c(C(O)C(C)N)c1 (stereo not given) [Methoxamine hydrochloride] | 0.241 ± 0.0052 | 0.272 ± 0.074 | 0.409 ± 0.021 | – | – | 0.413 ± 0.011 | 0.334 ± 0.023 | – | – | – | – | – | – |
| O=C(CCCN1CCC(n2c(=O)[nH]c3ccccc32)CC1)c1ccc(F)cc1 [Benperidol] | 0.181 ± 0.0021 | 0.357 ± 0.062 | 0.434 ± 0.086 | – | – | 0.411 ± 0.016 | 0.26 ± 0.02 | 0.269 ± 0.0074 | 0.263 ± 0.0054 | 0.179 ± 0.036 | 0.135 ± 0.0025 | 0.149 ± 0.0063 | – |
| c1ccc2c(c1)Nc1ccccc1S2 [Phenothiazine] | 0.157 ± 0.0061 | 0.377 ± 0.076 | 0.177 ± 0.014 | – | – | 0.415 ± 0.0099 | 0.344 ± 0.021 | – | – | – | – | – | – |
| CCN(C(C)=O)c1cccc(-c2ccnc3c(C#N)cnn23)c1 [Zaleplon] | 0.205 ± 0.0057 | 0.243 ± 0.034 | 0.307 ± 0.086 | 0.179 ± 0.013 | 0.201 ± 0.0029 | 0.411 ± 0.012 | 0.298 ± 0.011 | – | – | – | – | – | – |
